# Reference: PubChem BioAssay (NCATS)
# Results filed as inconclusive are left out. A call without a number means that no potency is given here. For some of these results: Measured potencies and affinities stand elsewhere. A structure can be active in one record and inactive in another. Activity calls are given as the source filed them. Unless noted, how the calls were made is not given here.
# How the values were obtained:
# [1] = Ebola virus entry assay, green fluorescence channel
# [2] = Ebola virus entry assay, blue channel fluorescence
# [3] = Ebola virus entry assay, ratio channel
# [4] = Ebola virus entry assay, green channel fluorescence
# [5] = Ebola virus entry assay, reporter ratio channel; AC50: Channel type: primary unless noted; outcome: Channel type: primary unless noted
# [6] = Ebola virus entry assay, blue channel (ratio component)
# [7] = qHTS assay for measurement of the activity of small molecule inhibitors on Zika virus induced Caspase-3 activity in human iPSC derived neural progenitor cells (hNPCs) (AID 1224857; active means well fitted inhibition curve with a large enough effect; further: nearly all actives have a fitted effect of over 65% in size); conditions: hNPCs ZIKV-induced caspase-3/7, Caspase-Glo luminescence, 6 h; series mostly up to 45.7 µM
# How it was run: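 Quantitative HTS format: human iPSC neural progenitors, 1 h compound pretreatment, ZIKV 2 FFU/cell for 6 h at 37 C. Percent inhibition derived from luminescent caspase-3/7 signal between uninfected and infected controls.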
# [8] = qHTS assay for measurement of the activity of small molecule inhibitors on Zika virus induced Caspase-3 activity in human astrocytoma cells (AID 1224859; active means well fitted inhibition curve with a large enough effect); conditions: SNB-19 ZIKV-induced caspase-3/7, luminescence, 6 h; series mostly up to 45.7 µM
# How it was run: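 Readout is luminescence from Caspase-Glo 3/7 added after a 6 h ZIKV infection (2 FFU/cell) of compound-pretreated (1 h) SNB-19 cells; data expressed as % inhibition versus uninfected and infected wells.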
# [9] = Immunotoxin (HA22) sensitization/mitigation study. Vehicle arm (PBS) (AID 1159510); conditions: cancer cells viability with PBS vehicle (HA22 study); series mostly up to 46.1 µM; further: potency means the concentration at half of the fitted maximal effect
# [10] = Immunotoxin (SS1P) sensitization/mitigation study. Vehicle arm (DMEM) (AID 1159513); conditions: cell viability with vehicle (DMEM); series mostly up to 46.1 µM; further: potency means the concentration at half of the fitted maximal effect
# [11] = High-throughput drug toxicity screening in the BPDCN cell line Gen2.2 (AID 1224824); conditions: Gen2.2 BPDCN cells; at 45.8 µM (top of the series);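 further: cells exposed to compounds for 48 h before reading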
# How it was run: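 Gen2.2, 500 cells/well, phenol red-free RPMI/10% FBS/Pen-Strep; 48 h cpd, 37 °C/5% CO2; CTG lum, 15 min RT. Norm: DMSO = 100%, bortezomib 9.2 uM final = 0%.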
# [12] = High-throughput drug toxicity screening in the BPDCN cell line Cal-1 (AID 1224825); conditions: Cal-1 BPDCN cell viability, qHTS; at 45.8 µM (top of the series)
# How it was run: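 500 Cal-1 cells/well, RPMI + glutamine + 10% FBS (phenol red-free); cpd added by pin tool; 48 h, 37C, 5% CO2; CTG 15 min RT, lumi read. Normalised: DMSO 100%, bortezomib 9.2 uM 0%.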
# [13] = qHTS Screen of the MIPE 4.0 Collection Against Ewings Sarcoma (TC32) (AID 1259256; active means well fitted inhibition curve with a large enough effect; further: potency means the concentration at half of the fitted maximal effect; nearly all actives have a fitted effect of over 45% in size); conditions: TC32 Ewing sarcoma viability, CellTiter-Glo, 48 h; series mostly up to 45.8 µM
# How it was run: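 After a 4 h attachment period in RPMI/5% FBS, cells were pin-dosed with test compounds; DMSO served as negative and 9.2 uM bortezomib (final) as positive control. Luminescent CellTiter-Glo signal at 48 h defined viability.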
smiles,measurement,setting,value
O=[N+]([O-])c1cc([As](=O)(O)O)ccc1O,efficacy,[1],-13% (inactive)
same,outcome,[2],inactive
same,outcome,[3],inactive
same,outcome,[4],inactive
same,outcome,[5],inactive
same,outcome,[6],inactive
same,Potency,[7],inactive
same,outcome,[8],inactive
Nc1ccncc1,efficacy,[1],-10% (inactive)
same,outcome,[2],inactive
same,outcome,[3],inactive
same,outcome,[4],inactive
same,outcome,[5],inactive
same,outcome,[6],inactive
same,outcome,[8],inactive
CCCC1CCCCN1 (stereo not given),efficacy,[1],-19.4% (inactive)
same,outcome,[2],inactive
same,outcome,[3],inactive
same,outcome,[4],inactive
same,outcome,[5],inactive
same,outcome,[6],inactive
same,Potency,[7],inactive
same,outcome,[8],inactive
CCOP(=S)(OCC)Oc1cc(C)nc(C(C)C)n1,efficacy,[1],13.4% (inactive)
same,outcome,[2],inactive
same,outcome,[3],inactive
same,outcome,[4],inactive
same,outcome,[5],inactive
same,outcome,[6],inactive
same,Potency,[7],inactive
same,outcome,[8],inactive
O=C(O)c1ccc2[nH]cc(CCCCN3CC=C(c4ccccc4)CC3)c2c1,efficacy,[1],28% (inactive)
same,outcome,[2],inactive
same,outcome,[3],inactive
same,outcome,[4],inactive
same,outcome,[5],inactive
same,outcome,[6],inactive
same,Potency,[7],inactive
same,outcome,[8],inactive
c1ccc2c(c1)OCC(C1=NCCN1)O2 (stereo not given),efficacy,[1],12.1% (inactive)
same,outcome,[2],inactive
same,outcome,[3],inactive
same,outcome,[4],inactive
same,AC50,[5],35.5 µM (active)
same,outcome,[6],inactive
same,Potency,[7],inactive
same,outcome,[8],inactive
OCCOc1ccccc1,efficacy,[1],-12.5% (inactive)
same,outcome,[2],inactive
same,outcome,[3],inactive
same,outcome,[4],inactive
same,outcome,[5],inactive
same,outcome,[6],inactive
same,Potency,[7],inactive
same,outcome,[8],inactive
Cc1ncc(CNC(=O)N(CCCl)N=O)c(N)n1,efficacy,[1],16.2% (inactive)
same,outcome,[2],inactive
same,outcome,[3],inactive
same,outcome,[4],inactive
same,outcome,[5],inactive
same,outcome,[6],inactive
same,outcome,[8],inactive
COc1ccc(Cc2nccc3cc(OC)c(OC)cc23)cc1OC,efficacy,[1],13% (inactive)
same,outcome,[2],inactive
same,outcome,[3],inactive
same,outcome,[4],inactive
same,outcome,[5],inactive
same,outcome,[6],inactive
same,outcome,[8],inactive
COc1cccc2c1C(=O)c1c(O)c3c(c(O)c1C2=O)C[C@@](O)(C(=O)CO)C[C@@H]3O[C@H]1C[C@H](N)[C@H](O)[C@H](C)O1,efficacy,[1],89.6% (inactive)
same,AC50,[2],15.8 µM (active)
same,AC50,[3],14.1 µM (active)
same,AC50,[5],14.1 µM (active)
same,Potency,[9],0.0118 µM (active)
same,Potency,[10],0.187 µM (active)
C=CCN1CC[C@]23c4c5ccc(O)c4O[C@H]2C(=O)CC[C@@]3(O)[C@H]1C5,efficacy,[1],15.7% (inactive)
same,outcome,[2],inactive
same,outcome,[3],inactive
same,outcome,[4],inactive
same,outcome,[5],inactive
same,outcome,[6],inactive
same,outcome,[8],inactive
COc1ccccc1N1CCNCC1,efficacy,[1],33.5% (inactive)
same,outcome,[2],inactive
same,outcome,[3],inactive
same,outcome,[4],inactive
same,outcome,[5],inactive
same,Potency,[7],inactive
same,outcome,[8],inactive
CN1C(=S)CN=C(c2ccccc2)c2cc(Cl)ccc21,efficacy,[1],37% (inactive)
same,outcome,[2],inactive
same,outcome,[3],inactive
same,outcome,[5],inactive
same,outcome,[6],inactive
same,Potency,[7],inactive
same,outcome,[8],inactive
Cc1ccc(S(=O)(=O)N[C@@H](CCCCN)C(=O)CCl)cc1,efficacy,[1],32.6% (inactive)
same,AC50,[2],14.1 µM (active)
same,outcome,[3],inactive
same,outcome,[4],inactive
same,AC50,[5],28.2 µM (active)
same,Potency,[7],inactive
same,outcome,[8],inactive
Cn1cc(C2=C(c3cn(C4CCN(Cc5ccccn5)CC4)c4ccccc34)C(=O)NC2=O)c2ccccc21,efficacy,[1],36.4% (inactive)
same,outcome,[2],inactive
same,outcome,[3],inactive
same,outcome,[4],inactive
same,outcome,[5],inactive
same,Potency,[9],4.18 µM (active)
same,"cell viability, % of control (lower = more cytotoxic)",[11],265%
same,viability (% of control),[12],14.5%
same,Potency,[7],inactive
same,outcome,[8],inactive
same,Potency,[13],8.33 µM (active)
CCCCC(CC)CN=C(N)NC(N)=NCCCCCCN=C(N)NC(N)=NCC(CC)CCCC (stereo not given),efficacy,[1],-201% (inactive)
same,AC50,[2],11.2 µM (active)
same,outcome,[3],inactive
same,outcome,[5],inactive
Oc1ccccc1-c1ccccc1,efficacy,[1],11.7% (inactive)
same,outcome,[2],inactive
same,outcome,[3],inactive
same,outcome,[4],inactive
same,outcome,[5],inactive
same,outcome,[8],inactive
NC(=Nc1ccccc1)Nc1ccccc1,efficacy,[1],-28.5% (inactive)
same,AC50,[2],3.16 µM (active)
same,outcome,[3],inactive
same,AC50,[5],31.6 µM (active)
same,outcome,[5],inactive
COC(=O)Nc1nc2ccc(C(=O)c3cccs3)cc2[nH]1,efficacy,[1],64.8% (inactive)
same,AC50,[2],0.708 µM (active)
same,AC50,[3],0.708 µM (active)
same,AC50,[5],0.708 µM (active)
same,outcome,[5],inactive [Channel type: confirmation]
CCCCCCC[N+](CC)(CC)CCCCc1ccc(Cl)cc1,efficacy,[1],30.3% (inactive)
same,AC50,[2],39.8 µM (active)
same,outcome,[3],inactive
same,AC50,[5],39.8 µM (active)
Cc1ccc(-n2nc(C(C)(C)C)cc2NC(=O)Nc2ccc(OCCN3CCOCC3)c3ccccc23)cc1,efficacy,[1],134% (inactive)
same,AC50,[2],25.1 µM (active)
same,AC50,[3],20 µM (active)
same,AC50,[5],20 µM (active)
same,Potency,[9],10.5 µM (active)
same,Potency,[10],inactive
CCC1(C2=NCCN2)Cc2ccccc2O1 (stereo not given),efficacy,[1],28% (inactive)
same,outcome,[2],inactive
same,outcome,[3],inactive
same,outcome,[5],inactive
same,outcome,[6],inactive
same,outcome,[8],inactive
N[C@@H](Cc1ccc(Oc2cc(I)c(O)c(I)c2)c(I)c1)C(=O)O,efficacy,[1],-32% (inactive)
same,outcome,[2],inactive
same,outcome,[3],inactive
same,outcome,[4],inactive
same,outcome,[5],inactive
same,outcome,[6],inactive
same,outcome,[8],inactive
CC(C)C[C@H](NC(=O)[C@H](CCc1ccccc1)NC(=O)CN1CCOCC1)C(=O)N[C@@H](Cc1ccccc1)C(=O)N[C@@H](CC(C)C)C(=O)[C@@]1(C)CO1,efficacy,[1],-41% (inactive)
same,AC50,[2],0.316 µM (active)
same,AC50,[3],0.708 µM (active)
same,AC50,[5],0.708 µM (active)
same,Potency,[9],0.0015 µM (active)
same,Potency,[10],0.0418 µM (active)
COc1cc2c(N3CCN(C(=O)Nc4ccc(OC(C)C)cc4)CC3)ncnc2cc1OCCCN1CCCCC1,efficacy,[1],52% (inactive)
same,AC50,[2],11.2 µM (active)
same,AC50,[3],10 µM (active)
same,AC50,[5],10 µM (active)
same,Potency,[9],20.9 µM (active)
O=C1NCN(c2ccccc2)C12CCN(CC1COc3ccccc3O1)CC2 (stereo not given),efficacy,[1],-42.1% (inactive)
same,outcome,[2],inactive
same,outcome,[3],inactive
same,outcome,[5],inactive
same,outcome,[6],inactive
same,Potency,[7],inactive
same,outcome,[8],inactive
